# Source: PubChem BioAssay AID1376 (SRMLSC, 2008)
# Screen size: about 220,000 compounds; about 530 (0.24%) were called active. Cut-off read from the data, not from the text of the source: active = inhibition above about 13%; inconclusive = no clear call, values can overlap the other calls; inactive = below that. This excerpt belongs to a sample that is enriched for actives. Results with a measured potency or affinity are listed apart.
# Target: Bifunctional protein GlmU (Mycobacterium tuberculosis (strain ATCC 25618 / H37Rv)) (UniProt P9WMN3)
# Sequence (P9WMN3 whole entry, looked up): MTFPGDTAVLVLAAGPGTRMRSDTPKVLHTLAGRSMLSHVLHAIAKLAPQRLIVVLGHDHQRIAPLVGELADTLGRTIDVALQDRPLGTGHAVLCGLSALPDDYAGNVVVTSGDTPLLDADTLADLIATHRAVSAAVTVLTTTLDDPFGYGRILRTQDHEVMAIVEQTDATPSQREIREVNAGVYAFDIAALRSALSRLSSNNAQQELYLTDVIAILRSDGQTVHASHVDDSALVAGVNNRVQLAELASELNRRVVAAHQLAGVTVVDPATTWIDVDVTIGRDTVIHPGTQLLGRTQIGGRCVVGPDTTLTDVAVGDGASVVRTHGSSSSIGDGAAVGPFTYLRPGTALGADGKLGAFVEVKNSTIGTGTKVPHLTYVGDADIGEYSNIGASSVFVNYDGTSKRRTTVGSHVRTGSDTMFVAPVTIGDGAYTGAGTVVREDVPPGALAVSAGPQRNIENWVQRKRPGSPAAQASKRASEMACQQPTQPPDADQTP
# Experiment: inhibition of mycobacterial GlmU enzyme – biochemical, glucosamine-1-phosphate acetyltransferase (AID 1376);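 note: 0% = complete reaction with vehicle and 100% = reaction without substrate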
# Conditions: M. tuberculosis GlmU acetyltransferase enzyme assay; active compounds read high;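 tested at 30 µM in the primary screen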
row,Structure (SMILES),inhibition
1,Cc1cc(/C=C2\C(=O)NC(=O)N(Cc3ccccc3Cl)C2=O)c(C)n1-c1ccc(C(=O)O)cc1,-0.15% (inactive)
2,O=C(Cn1ccc([N+](=O)[O-])n1)N1CCCCC1,1.12% (inactive)
3,CC(C)Oc1ccc(C2CCC(=O)NC2=O)cc1 (stereo unspecified),13.8% (active)
4,Cc1cc(C)nc(NS(=O)(=O)c2ccc(NC(=O)CSc3nc(-c4ccccc4)c(C#N)c(=O)[nH]3)cc2)n1,13.9% (active)
5,O=S(=O)(Nc1ccc2c(c1)oc1ccccc12)N1CCCC1,5.63% (inactive)
6,CNC(=S)N/N=C/c1ccc(-c2cccc(C(=O)O)c2)o1,6.34% (inactive)
7,O=C(c1ccc(O)cc1)c1ccc(C(=O)c2ccc(O)cc2)cc1,-1.69% (inactive)
8,CCOC(=O)c1cc2sccc2n1CC(=O)C(C)(C)C,-4.29% (inactive)
9,CSc1nnc([C@@H]2CCCN2C(=O)OC(C)(C)C)o1,6.66% (inactive)
10,CCN1C(=O)/C(=C\c2ccc([N+](=O)[O-])s2)C(=O)NC1=S,92.2% (active)
11,COCCNC(=O)C1CC2Cn3c(nc4cc(C)c(C)cc43)C2N1C (stereo unspecified),1.27% (inactive)
12,Cc1ccccc1NC(=O)CN1C(=O)S/C(=C\c2ccc(-c3cccc(C(=O)O)c3C)o2)C1=O,-5.01% (inactive)
13,O=C(CCC(=O)c1ccc(Oc2ccccc2)cc1)Nc1cccc(Cl)c1,3.77% (inactive)
14,COc1ccc(C)cc1S(=O)(=O)Nc1ccc2c(c1)OCO2,3.25% (inactive)
15,O=[N+]([O-])c1cccnc1N1CCCCC1,13.3% (active)
16,O=C(Nc1cccc(Cl)c1)Nc1ccccc1C(=O)O,2.52% (inactive)
17,COC(=O)/C=C/c1ccc(-n2cncn2)cc1,0.5% (inactive)
18,O=C(NCCC1CC1(Cl)Cl)Nc1ccccc1 (stereo unspecified),2.82% (inactive)
19,CCn1c(-c2ccc(N(C)C)cc2)nc2ccccc21,13.3% (active)
20,CCn1c2ccccc2c2nc3cc(C(=O)O)ccc3nc21,1.61% (inactive)
21,CC(=O)c1ccc(NC(=O)c2ccc3nc(-c4ccco4)c(-c4ccco4)nc3c2)cc1,14.4% (active)

row,Structure (SMILES),inhibition
1,Cn1nccc1NC(=O)c1nccnc1C(=O)O,-4.84% (inactive)
2,Cc1ccc(S(=O)(=O)N2CC(O)CC2C(=O)OCc2nc3sc(C)c(C)c3c(=O)[nH]2)cc1 (stereo unspecified),1.13% (inactive)
3,O=c1/c(=C/c2ccccc2)sc2nnc(-c3cccs3)n12,0.67% (inactive)
4,COc1cccc(OC)c1C(=O)N1CCN(Cc2ccccc2C(F)(F)F)CC1,3.68% (inactive)
5,O=C(N/N=C/C1=Cc2ccccc2OC1)c1ccncc1,-1.23% (inactive)
6,O=C1NC(=S)S/C1=C\c1coc2ccccc2c1=O,5.72% (inactive)
7,O=C(NC1CC1)C1=C[C@@H](c2ccc(C(F)(F)F)cc2)C[C@@H](OCCCCO)O1,0.57% (inactive)
8,CC1(C)OC(=O)C(=Cc2ccc(-c3ccc(Cl)c(C(=O)O)c3)o2)C(=O)O1,6.43% (inactive)
9,Cc1ccc(SC(C)c2nc(-c3cccnc3)no2)cc1 (stereo unspecified),-3.18% (inactive)
10,CCS(=O)(=O)NCCNc1ccc([N+](=O)[O-])cc1,1.84% (inactive)
11,O=C(NCc1n[nH]c(=S)n1-c1cccc(C(F)(F)F)c1)c1ccc(S(=O)(=O)N2CCCC2)cc1,-1.04% (inactive)
12,COc1ccc(/C=N/Nc2nc3ccccc3s2)cc1O,-3.48% (inactive)
13,COc1ccccc1N1CCN(C(=O)c2coc(=O)c(Br)c2)CC1,2.74% (inactive)
14,COc1cc(S(=O)(=O)N2CCOCC2)ccc1NC(=O)CSc1nnc(N)s1,10.7% (inactive)
15,CCn1c(SCC(=O)N/N=C/C=C/c2ccco2)nc2ccccc21,-1.16% (inactive)
16,CNC(=O)COC(=O)CCC(=O)c1cccs1,4.98% (inactive)
17,O=C(NC1CCN(C(=O)N2c3ccccc3Sc3ccccc32)CC1)c1ccccc1Cl,2.41% (inactive)
18,N#Cc1ccccc1OCC(=O)C1CC1,5.73% (inactive)
19,CCCCC(=O)Nc1nc(C)c(C(C)=O)s1,-1.28% (inactive)
20,CC1CC(=S)Nc2ccccc2N1C(=O)Nc1ccccc1 (stereo unspecified),1.98% (inactive)
21,CCN1CCN(c2cc(C)c3cc(NC(=O)c4ccccc4F)ccc3n2)CC1,-4.15% (inactive)

row,Structure (SMILES),inhibition
1,O=Cc1s/c(=N\S(=O)(=O)c2ccccc2)n(CCCCl)c1Cl,14% (active)
2,O=C(O)c1cccc(N/N=C/c2cccs2)c1,4.35% (inactive)
3,CCOC(=O)c1ccc(NC2c3ccccc3C(=O)N2c2cccnc2)cc1 (stereo unspecified),1.04% (inactive)
4,O=C(Nc1cccc(-c2csc(Nc3ccc(Cl)cc3)n2)c1)c1cccc(C(F)(F)F)c1,0.14% (inactive)
5,CCCNC(=O)Cn1cnc2sc(C(=O)Nc3cc(OC)c(OC)c(OC)c3)c(C)c2c1=O,1.29% (inactive)
6,CN(C)c1nc(OCCNC(=O)Nc2ccccc2)nc(N2CCCCC2)n1,1.41% (inactive)
7,Cc1nonc1C(=O)N/N=C/c1cccc(O)c1,-5.8% (inactive)
8,O=C(CSc1nc2ccccc2s1)CSc1nc2ccccc2s1,-0.56% (inactive)
9,O=C(OCC(=O)N1CCN(C(=O)c2ccco2)CC1)c1ccccc1C(=O)c1ccccc1,0.58% (inactive)
10,CCOc1ccc(NC(=O)Nc2cc(C(C)C)c(O)cc2C)cc1,1.34% (inactive)
11,O=C(/C=C/c1ccco1)Nc1cccc(C(=O)Nc2ccccc2C(=O)O)c1,14.7% (active)
12,O=C(COC(=O)c1ccc(Cl)c([N+](=O)[O-])c1)Nc1ccccc1OC(F)F,0.84% (inactive)
13,O=C(CN1N=C(c2ccccc2)CCC1=O)NCCN1CCc2ccccc2C1,-1.06% (inactive)
14,O=C(CSc1nnc(-c2ccccc2Cl)n1Cc1ccco1)Nc1ccc2c(c1)OCCO2,-6.82% (inactive)
15,CN1CCc2nc(SCc3cccc(Br)c3)c(C#N)cc2C1,13% (active)
16,COC(=O)c1ccccc1NC(=O)CCS(=O)(=O)c1ccc(Br)s1,6.53% (inactive)
17,O=C(Nc1ccc(F)cc1)c1ccc2nsnc2c1,-5.81% (inactive)
18,Cn1cccc1/C=C1/C(=O)NC(=O)N(Cc2ccc(F)cc2)C1=O,-4.26% (inactive)
19,O=[N+]([O-])c1ccc2c(c1)oc1ccccc12,0.45% (inactive)
